In test [1] the test system is Vero E6 infected with SARS-CoV-2. The test can be described thus: morphology score (similarity to uninfected cells); higher = more like uninfected cells. Conditions: 24 h.
The test system is the same in test [2]. The test can be described thus: SARS-CoV-2 infection rate relative to infected DMSO; higher = more infection, active = 60 or less. Conditions: 24 h.

SMILES strings stand for the structures.

On to `COc1ccc2cc([C@H](C)C(=O)O)ccc2c1` [naproxen] (10 µM), for which, in test [1], the morphology score is -0.0223. Besides, the SARS-CoV-2 infection rate in test [2] was 106% (inactive).

As for `CC1(COc2ccc(CC3SC(=O)NC3=O)cc2)CCCCC1` (centres undefined) [ciglitazone] (10 µM), in test [1], the morphology score was 0.036. The SARS-CoV-2 infection rate in test [2] was 110% (inactive).

`CN1c2c([nH]c(N)nc2=O)NC[C@@H]1CNc1ccc(C(=O)N[C@@H](CCC(=O)O)C(=O)O)cc1` [metafolin] (10 µM) returned a morphology score in test [1] of 0.0144. Further, the SARS-CoV-2 infection rate in test [2] is 115% (inactive).

In the case of `O=C1CCc2ccc(OCCCCN3CCN(c4cccc(Cl)c4Cl)CC3)cc2N1` [aripiprazole] (10 µM), the morphology score in test [1] is -0.0119. In addition, in test [2], the SARS-CoV-2 infection rate was 103% (inactive).

With `NS(=O)(=O)c1cc2c(cc1C(F)(F)F)NCNS2(=O)=O` [hydroflumethiazide] (10 µM), in test [1], the morphology score is 0.112. In addition, the SARS-CoV-2 infection rate in test [2] was 112% (inactive).

As for `COc1ccccc1N1CCN(CCCCNC(=O)c2ccc(-c3ccc(C(C)=O)cc3)cc2)CC1` (10 µM), the morphology score in test [1] is -0.218. In addition, the SARS-CoV-2 infection rate in test [2] is 113% (inactive).

In the case of `CCC(CC)CC1(C(=O)Nc2ccccc2SC(=O)C(C)C)CCCCC1` [dalcetrapib] (10 µM), the morphology score in test [1] was 0.152. Further, the SARS-CoV-2 infection rate in test [2] is 111% (inactive).

Compound `Cc1c(C)c2c(c(C)c1O)CCC(C)(C(=O)O)O2` (centres undefined) [trolox] (0.833333 µM) gave a morphology score in test [1] of 0.0965. The SARS-CoV-2 infection rate in test [2] is 98.5% (inactive).

On to `NC1CCN(c2cccc(Cl)n2)CC1` (10 µM), for which, in test [1], the morphology score was -0.122. In test [2], the SARS-CoV-2 infection rate is 108% (inactive).

The compound `COc1cc2ncnc(Nc3ccc(O)c(Br)c3)c2cc1OC` (10 µM) registered a morphology score in test [1] of -0.194. In addition, in test [2], the SARS-CoV-2 infection rate was 103% (inactive).

Regarding `CCN(CC)CCNc1ccc(CO)c2sc3ccccc3c(=O)c12` [hycanthone] (0.833333 µM), the morphology score in test [1] came out at 0.244. Moreover, the SARS-CoV-2 infection rate in test [2] was 82% (inactive).

`Brc1c(Br)c(Br)c2[nH]nnc2c1Br` [4,5,6,7-tetrabromobenzotriazole] (10 µM) gave a morphology score in test [1] of -0.0654. Further, the SARS-CoV-2 infection rate in test [2] is 106% (inactive).

`CCn1c(O)nnc1-c1ccc(Cl)cc1` [5-(4chlorophenyl)-4-ethyl-2,4-dihydro-3H-1,2,4-triazol-3-one] (0.833333 µM): in test [1], the morphology score was 0.0166. The SARS-CoV-2 infection rate in test [2] is 110% (inactive).

The compound `Cc1c(C(N)=O)cc([N+](=O)[O-])cc1[N+](=O)[O-]` [dinitolmide] (10 µM) returned a morphology score in test [1] of -0.0186. The SARS-CoV-2 infection rate in test [2] is 106% (inactive).

As for `COc1ccccc1N1CCN(CCN2C(=O)c3ccccc3C(C)(C)C2=O)CC1` (10 µM), the morphology score in test [1] came out at 0.213. In addition, the SARS-CoV-2 infection rate in test [2] is 100% (inactive).

In test [1], `CN(C)[C@@H]1CCc2[nH]c3ccc(NC(=O)c4ccc(F)cc4)cc3c2C1` (10 µM) had a morphology score of 0.438. The SARS-CoV-2 infection rate in test [2] was 70.5% (inactive).

`CN1C(CCl)Nc2cc(Cl)c(S(N)(=O)=O)cc2S1(=O)=O` (centres undefined) [methyclothiazide] (10 µM) yielded a morphology score in test [1] of 0.0153. Besides, in test [2], the SARS-CoV-2 infection rate was 104% (inactive).

Compound `N=C(N)NC(=N)NCCc1ccccc1` [phenformin] (10 µM) gave a morphology score in test [1] of 0.0321. The SARS-CoV-2 infection rate in test [2] was 110% (inactive).

`CCCC[C@@]1(C2CCCC2)Cc2cc(OCCCC(=O)O)c(Cl)c(Cl)c2C1=O` (10 µM) displayed a morphology score in test [1] of -0.08. For the same compound, the SARS-CoV-2 infection rate in test [2] is 92.5% (inactive).

The compound `C[C@]12CC[C@@H]3c4ccc(OC(=O)c5ccccc5)cc4CC[C@H]3[C@@H]1CC[C@@H]2O` [estradiol-benzoate] (10 µM) yielded a morphology score in test [1] of -0.19. Also, the SARS-CoV-2 infection rate in test [2] is 111% (inactive).

Turning to `O=C(Nc1cccnn1)N1CCC(=Cc2cccc(Oc3ccc(C(F)(F)F)cn3)c2)CC1` (10 µM), the morphology score in test [1] was determined as 0.00817. In test [2], the SARS-CoV-2 infection rate was 104% (inactive).

Consider `O=C(NCCN1CCC2(CC1)C(=O)NCN2c1cccc(F)c1)c1ccc(F)c(F)c1` (10 µM), for which the morphology score in test [1] was 0.259. Moreover, the SARS-CoV-2 infection rate in test [2] is 75.5% (inactive).

As for `COC1(C[S@@+]([O-])c2ccccc2)CCN(CCc2c[nH]c3ccc(F)cc23)CC1` (10 µM), in test [1], the morphology score is -0.00604. The SARS-CoV-2 infection rate in test [2] is 102% (inactive).

Take `CC(C)[C@H]1C(=O)N[C@@H](CCCNC(=N)N)C(=O)NCC(=O)N[C@@H](CC(=O)O)C(=O)N[C@H](Cc2ccccc2)C(=O)N1C` [cilengitide] (10 µM): the morphology score in test [1] is -0.377. In addition, in test [2], the SARS-CoV-2 infection rate is 109% (inactive).

`Cc1ccc(C(=O)c2ccc(CC(=O)O)n2C)cc1` [tolmetin] (10 µM) gave a morphology score in test [1] of 0.0813. Also, the SARS-CoV-2 infection rate in test [2] was 106% (inactive).

In test [1], `C=CC[C@@H]1/C=C(\C)C[C@H](C)C[C@H](OC)[C@H]2O[C@@](O)(C(=O)C(=O)N3CCCC[C@H]3C(=O)O[C@H](/C(C)=C/[C@@H]3CC[C@@H](O)[C@H](OC)C3)[C@H](C)[C@@H](O)CC1=O)[C@H](C)C[C@@H]2OC` [tacrolimus] (10 µM) displayed a morphology score of 0.199. For the same compound, the SARS-CoV-2 infection rate in test [2] was 93% (inactive).

As to `O=C(COc1ccc(Cl)cc1)N[C@H]1CC[C@H](NC(=O)COc2ccc(Cl)cc2)CC1` (10 µM), in test [1], the morphology score is -0.175. Besides, the SARS-CoV-2 infection rate in test [2] is 106% (inactive).
